Measured values: the supplement of paper PMC10849652
About 7,900 targets were measured; listed, in parts, are those with a hit and a random draw of the rest. About 0.6% of all pairs of compound and target were hits.

Experiments:
Experiment in all cases: log2 fold change, soluble protein after heating vs DMSO (PISA); higher = thermal stabilisation; K562 cells, 10 uM, 30 min; active = over 0.2 and 3.5 SD of the protein, either way, in both replicates (recomputed)
saracatinib = compound: CN1CCN(CCOc2cc(OC3CCOCC3)c3c(Nc4c(Cl)ccc5c4OCO5)ncnc3c2)CC1 [saracatinib]
In short: (§1)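 K562 cells at 2×10^6 cells/mL were treated with 10 μM compound for 30 min. Aliquots were heated for 3 min across 48°C-58°C, pooled, and extracted in PBS with 0.5% NP-40 at 4°C; soluble protein was the supernatant after 21,000xg for 90 min. Soluble protein was quantified by TMTpro 16plex LC-MS/MS with channel sums equalised, and reported as log2 fold change in thermal stability against DMSO controls, with values from duplicates.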

sotrastaurin = compound: CN1CCN(c2nc(C3=C(c4c[nH]c5ccccc45)C(=O)NC3=O)c3ccccc3n2)CC1 [sotrastaurin]
In short: as §1

alvocidib = compound: CN1CC[C@H](c2c(O)cc(O)c3c(=O)cc(-c4ccccc4Cl)oc23)[C@H](O)C1 [alvocidib]
In short: as §1

Tubastatin A = compound: CN1CCc2c(c3ccccc3n2Cc2ccc(C(=O)NO)cc2)C1 [Tubastatin A]
In short: as §1

[1] = compound: CNC(=O)C1=CC=CC=C1NC2=NC(=NC=C2Cl)NC3=C(C=C(C=C3)N4CCOCC4)OC
In short: as §1

defactinib = compound: CNC(=O)c1ccc(Nc2ncc(C(F)(F)F)c(NCc3nccnc3N(C)S(C)(=O)=O)n2)cc1 [defactinib]
In short: as §1

rucaparib = compound: CNCc1ccc(-c2[nH]c3cc(F)cc4c3c2CCNC4=O)cc1 [rucaparib]
In short: as §1

[2] = compound: CNc1nc(-c2ccc3c(N)n[nH]c3c2)cc(N2C[C@@H](C(=O)NC3CCCCC3)CC[C@H]2C)n1
In short: as §1

encorafenib = compound: COC(=O)N[C@@H](C)CNc1nccc(-c2cn(C(C)C)nc2-c2cc(Cl)cc(NS(C)(=O)=O)c2F)n1 [encorafenib]
In short: as §1

[3] = compound: COC(=O)[C@H](CCSC)NC(=O)C1=C(C=C(C=C1)NC[C@H](CS)N)C2=CC=CC=C2
In short: as §1

[4] = compound: COC1=CC=C(C=C1)CN2C=CC3=C2C=C(C=C3)C(=O)NO
In short: as §1

filanesib = compound: CON(C)C(=O)N1N=C(c2cc(F)ccc2F)S[C@@]1(CCCN)c1ccccc1 [filanesib]
In short: as §1

zotarolimus = compound: CO[C@H]1C[C@@H]2CC[C@@H](C)[C@@](O)(O2)C(=O)C(=O)N2CCCC[C@H]2C(=O)O[C@H]([C@H](C)C[C@@H]2CC[C@H](n3cnnn3)[C@H](OC)C2)CC(=O)[C@H](C)/C=C(\C)[C@@H](O)[C@@H](OC)C(=O)[C@H](C)C[C@H](C)/C=C/C=C/C=C/1C [zotarolimus]
In short: as §1

idasanutlin = compound: COc1cc(C(=O)O)ccc1NC(=O)[C@@H]1N[C@@H](CC(C)(C)C)[C@](C#N)(c2ccc(Cl)cc2F)[C@H]1c1cccc(Cl)c1F [idasanutlin]
In short: as §1

alisertib = compound: COc1cc(Nc2ncc3c(n2)-c2ccc(Cl)cc2C(c2c(F)cccc2OC)=NC3)ccc1C(=O)O [alisertib]
In short: as §1

[5] = compound: COc1cc2nc(-c3cc(F)ccc3O)nc(N[C@@H]3CNC[C@H]3C(C)(C)O)c2cc1OC
In short: as §1

gefitinib = compound: COc1cc2ncnc(Nc3ccc(F)c(Cl)c3)c2cc1OCCCN1CCOCC1 [gefitinib]
In short: as §1

[6] = compound: COc1cccc2cc(-c3nc([C@H]4CC[C@H](C(=O)O)CC4)n4ncnc(N)c34)[nH]c12
In short: as §1

lapatinib = compound: CS(=O)(=O)CCNCc1ccc(-c2ccc3ncnc(Nc4ccc(OCc5cccc(F)c5)c(Cl)c4)c3c2)o1 [lapatinib]
In short: as §1

pictilisib = compound: CS(=O)(=O)N1CCN(Cc2cc3nc(-c4cccc5[nH]ncc45)nc(N4CCOCC4)c3s2)CC1 [pictilisib]
In short: as §1

Measured: log2 fold change

EIF4A1 (UniProt P60842)
inactive: saracatinib -0.029 | sotrastaurin -0.138 | alvocidib -0.088 | Tubastatin A 0.049 | [1] -0.03 | defactinib -0.116 | rucaparib 0 | [2] 0.012 | encorafenib 0.071 | [3] -0.05 | [4] 0.061 | filanesib -0.11 | zotarolimus -0.009 | idasanutlin -0.075 | alisertib -0.004 | [5] -0.01 | gefitinib 0.004 | [6] -0.027 | lapatinib 0.016 | pictilisib -0.088

EOGT (UniProt Q5NDL2)
UniProt Q5NDL2, sequence (Q5NDL2 whole entry, looked up): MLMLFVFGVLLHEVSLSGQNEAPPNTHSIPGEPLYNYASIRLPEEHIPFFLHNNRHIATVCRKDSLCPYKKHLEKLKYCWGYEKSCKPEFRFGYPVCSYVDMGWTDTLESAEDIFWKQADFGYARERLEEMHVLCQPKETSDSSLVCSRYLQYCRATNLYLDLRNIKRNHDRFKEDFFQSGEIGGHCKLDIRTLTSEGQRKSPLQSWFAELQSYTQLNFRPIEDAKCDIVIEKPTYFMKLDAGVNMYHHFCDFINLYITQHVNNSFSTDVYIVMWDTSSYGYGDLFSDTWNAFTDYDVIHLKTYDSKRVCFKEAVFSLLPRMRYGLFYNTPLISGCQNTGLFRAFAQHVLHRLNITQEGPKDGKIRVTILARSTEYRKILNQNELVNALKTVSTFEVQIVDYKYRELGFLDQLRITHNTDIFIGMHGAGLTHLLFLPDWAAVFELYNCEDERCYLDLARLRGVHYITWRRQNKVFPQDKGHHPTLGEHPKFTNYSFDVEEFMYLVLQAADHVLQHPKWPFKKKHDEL
inactive: saracatinib -0.012 | sotrastaurin 0.052 | alvocidib -0.02 | Tubastatin A 0.025 | [1] 0 | defactinib 0.031 | rucaparib 0.014 | [2] -0.158 | encorafenib 0.042 | [3] -0.032 | [4] -0.026 | filanesib 0.053 | zotarolimus 0.013 | idasanutlin 0.036 | alisertib 0.028 | [5] 0.056 | gefitinib 0.008 | [6] -0.021 | lapatinib 0.068 | pictilisib 0.007

EEF1AKNMT (UniProt Q8N6R0)
inactive: saracatinib -0.063 | sotrastaurin -0.174 | alvocidib -0.039 | Tubastatin A -0.004 | [1] 0.063 | defactinib -0.068 | rucaparib 0.115 | [2] 0.059 | encorafenib 0.095 | [3] -0.182 | [4] -0.256 | filanesib -0.052 | zotarolimus 0.096 | idasanutlin 0.013 | alisertib -0.035 | [5] 0.037 | gefitinib 0.065 | [6] -0.037 | lapatinib -0.014 | pictilisib 0

DHFR (UniProt P00374)
UniProt P00374, sequence (P00374 whole entry, looked up): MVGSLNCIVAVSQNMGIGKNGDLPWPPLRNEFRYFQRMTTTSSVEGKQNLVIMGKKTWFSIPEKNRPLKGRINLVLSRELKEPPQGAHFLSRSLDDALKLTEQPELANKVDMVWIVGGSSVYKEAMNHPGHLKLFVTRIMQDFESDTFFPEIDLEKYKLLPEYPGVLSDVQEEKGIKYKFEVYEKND
active: sotrastaurin 1.66 | Tubastatin A 1.77
inactive: saracatinib -0.193 | alvocidib 0.215 | [1] -0.115 | defactinib -0.109 | rucaparib 0.39 | [2] 0.036 | encorafenib 0.109 | [3] -0.059 | [4] -0.057 | filanesib 0.089 | zotarolimus 0.065 | idasanutlin -0.051 | alisertib -0.08 | [5] 0.109 | gefitinib -0.021 | [6] -0.05 | lapatinib -0.061 | pictilisib 0.039

DIP2A (UniProt Q14689)
UniProt Q14689, sequence (Q14689 whole entry, looked up): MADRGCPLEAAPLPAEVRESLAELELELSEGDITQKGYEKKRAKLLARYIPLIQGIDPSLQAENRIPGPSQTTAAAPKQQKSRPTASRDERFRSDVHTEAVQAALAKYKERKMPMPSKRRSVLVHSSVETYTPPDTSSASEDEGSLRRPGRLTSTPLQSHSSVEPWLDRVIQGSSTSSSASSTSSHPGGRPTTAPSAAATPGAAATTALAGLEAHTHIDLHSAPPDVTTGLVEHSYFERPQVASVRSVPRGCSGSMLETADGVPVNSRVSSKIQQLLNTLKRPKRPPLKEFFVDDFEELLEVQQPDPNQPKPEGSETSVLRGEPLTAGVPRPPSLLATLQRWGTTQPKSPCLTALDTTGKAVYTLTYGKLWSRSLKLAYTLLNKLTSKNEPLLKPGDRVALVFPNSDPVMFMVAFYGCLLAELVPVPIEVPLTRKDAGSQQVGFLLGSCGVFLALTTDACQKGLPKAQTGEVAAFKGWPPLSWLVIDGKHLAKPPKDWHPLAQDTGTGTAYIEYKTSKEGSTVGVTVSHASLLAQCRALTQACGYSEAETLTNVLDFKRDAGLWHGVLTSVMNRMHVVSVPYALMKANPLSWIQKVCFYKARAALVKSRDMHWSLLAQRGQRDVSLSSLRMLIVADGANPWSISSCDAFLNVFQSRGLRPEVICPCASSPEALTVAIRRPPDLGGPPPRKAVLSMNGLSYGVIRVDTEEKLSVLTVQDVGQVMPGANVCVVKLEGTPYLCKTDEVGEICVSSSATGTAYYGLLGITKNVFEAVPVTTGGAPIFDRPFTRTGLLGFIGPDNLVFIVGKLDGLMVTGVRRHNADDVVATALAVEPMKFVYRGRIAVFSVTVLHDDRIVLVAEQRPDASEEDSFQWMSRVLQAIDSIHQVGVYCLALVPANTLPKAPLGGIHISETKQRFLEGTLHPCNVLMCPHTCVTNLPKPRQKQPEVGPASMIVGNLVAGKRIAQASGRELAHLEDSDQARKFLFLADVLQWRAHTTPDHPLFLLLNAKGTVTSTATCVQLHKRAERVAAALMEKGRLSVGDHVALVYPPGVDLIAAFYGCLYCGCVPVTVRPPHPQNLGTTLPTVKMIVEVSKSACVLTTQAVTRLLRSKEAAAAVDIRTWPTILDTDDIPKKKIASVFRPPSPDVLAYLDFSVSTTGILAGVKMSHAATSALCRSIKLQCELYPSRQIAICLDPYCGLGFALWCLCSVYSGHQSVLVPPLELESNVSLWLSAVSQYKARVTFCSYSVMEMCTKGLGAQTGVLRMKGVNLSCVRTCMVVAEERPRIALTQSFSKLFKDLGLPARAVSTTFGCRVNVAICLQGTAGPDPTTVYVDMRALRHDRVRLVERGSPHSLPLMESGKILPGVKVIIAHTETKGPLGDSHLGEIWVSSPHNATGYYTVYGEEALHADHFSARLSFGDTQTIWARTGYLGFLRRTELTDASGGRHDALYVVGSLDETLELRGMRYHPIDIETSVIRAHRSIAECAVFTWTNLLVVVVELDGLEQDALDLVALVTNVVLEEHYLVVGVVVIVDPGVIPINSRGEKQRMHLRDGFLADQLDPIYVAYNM
inactive: saracatinib 0.082 | sotrastaurin 0.054 | alvocidib -0.095 | Tubastatin A -0.094 | [1] 0.034 | defactinib -0.059 | rucaparib 0.1 | [2] -0.009 | encorafenib 0 | [3] 0.077 | [4] -0.097 | filanesib 0.028 | zotarolimus -0.018 | idasanutlin -0.047 | alisertib 0.357 | [5] -0.098 | gefitinib 0.008 | [6] -0.004 | lapatinib -0.047 | pictilisib 0.103

CTSH (UniProt P09668)
inactive: saracatinib 0.101 | sotrastaurin 0.044 | alvocidib 0.038 | Tubastatin A 0.017 | [1] -0.002 | defactinib 0.018 | rucaparib -0.121 | [2] -0.03 | encorafenib 0.018 | [3] 0.02 | [4] 0.066 | filanesib -0.072 | zotarolimus -0.046 | idasanutlin 0.029 | alisertib -0.06 | [5] 0.021 | gefitinib 0.025 | [6] 0.084 | lapatinib 0.018 | pictilisib 0.019

CUTA isoform 2 (UniProt O60888)
UniProt O60888, sequence (O60888 whole entry, looked up): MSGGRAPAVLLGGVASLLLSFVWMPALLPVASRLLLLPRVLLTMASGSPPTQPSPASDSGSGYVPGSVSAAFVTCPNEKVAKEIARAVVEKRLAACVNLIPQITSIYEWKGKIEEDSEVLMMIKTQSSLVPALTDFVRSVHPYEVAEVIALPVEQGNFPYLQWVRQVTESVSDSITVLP
inactive: saracatinib 0.202 | sotrastaurin 0.097 | alvocidib -0.158 | Tubastatin A 0.049 | [1] 0.003 | defactinib -0.027 | rucaparib -0.035 | [2] 0.034 | encorafenib -0.002 | [3] 0.122 | [4] 0.248 | filanesib 0.108 | zotarolimus -0.159 | idasanutlin 0.002 | alisertib -0.055 | [5] -0.225 | gefitinib 0.037 | [6] 0.012 | lapatinib 0.023 | pictilisib -0.358

CTU1 (UniProt Q7Z7A3)
UniProt Q7Z7A3, sequence (Q7Z7A3 whole entry, looked up): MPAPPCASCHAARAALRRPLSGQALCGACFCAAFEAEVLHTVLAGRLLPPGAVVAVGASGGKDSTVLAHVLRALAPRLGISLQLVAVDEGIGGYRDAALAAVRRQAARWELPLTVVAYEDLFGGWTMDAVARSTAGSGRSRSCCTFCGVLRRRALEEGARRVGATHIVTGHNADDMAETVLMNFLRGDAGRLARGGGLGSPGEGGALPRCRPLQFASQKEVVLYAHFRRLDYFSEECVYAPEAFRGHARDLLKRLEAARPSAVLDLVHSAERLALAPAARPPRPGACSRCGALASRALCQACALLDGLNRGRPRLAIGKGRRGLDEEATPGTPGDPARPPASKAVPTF
inactive: saracatinib 0.01 | sotrastaurin -0.038 | alvocidib -0.19 | Tubastatin A -0.029 | [1] -0.045 | defactinib -0.036 | rucaparib -0.003 | [2] 0.09 | encorafenib 0.02 | [3] -0.031 | [4] 0.045 | filanesib -0.193 | zotarolimus 0.022 | idasanutlin -0.037 | alisertib -0.063 | [5] -0.061 | gefitinib -0.024 | [6] 0.025 | lapatinib -0.085 | pictilisib -0.005

DHPS (UniProt P49366)
UniProt P49366, sequence (P49366 whole entry, looked up): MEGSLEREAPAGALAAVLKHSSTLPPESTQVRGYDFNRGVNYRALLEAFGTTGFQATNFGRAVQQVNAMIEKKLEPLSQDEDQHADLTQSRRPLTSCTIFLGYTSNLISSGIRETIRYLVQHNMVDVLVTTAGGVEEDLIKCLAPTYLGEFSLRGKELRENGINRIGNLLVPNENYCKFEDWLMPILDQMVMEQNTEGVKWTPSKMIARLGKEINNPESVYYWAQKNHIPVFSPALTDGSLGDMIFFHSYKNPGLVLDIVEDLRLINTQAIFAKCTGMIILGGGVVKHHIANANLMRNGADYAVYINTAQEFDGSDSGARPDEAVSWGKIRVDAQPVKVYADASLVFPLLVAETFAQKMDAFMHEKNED
active: [4] 0.268
inactive: saracatinib 0.087 | sotrastaurin 0.043 | alvocidib -0.013 | Tubastatin A 0.005 | [1] -0.026 | defactinib -0.027 | rucaparib -0.018 | [2] -0.053 | encorafenib -0.012 | [3] -0.011 | filanesib -0.024 | zotarolimus -0.001 | idasanutlin 0.03 | alisertib -0.033 | [5] -0.047 | gefitinib -0.018 | [6] 0.063 | lapatinib 0.05 | pictilisib 0.024

FAF2 (UniProt Q96CS3)
UniProt Q96CS3, sequence (Q96CS3 whole entry, looked up): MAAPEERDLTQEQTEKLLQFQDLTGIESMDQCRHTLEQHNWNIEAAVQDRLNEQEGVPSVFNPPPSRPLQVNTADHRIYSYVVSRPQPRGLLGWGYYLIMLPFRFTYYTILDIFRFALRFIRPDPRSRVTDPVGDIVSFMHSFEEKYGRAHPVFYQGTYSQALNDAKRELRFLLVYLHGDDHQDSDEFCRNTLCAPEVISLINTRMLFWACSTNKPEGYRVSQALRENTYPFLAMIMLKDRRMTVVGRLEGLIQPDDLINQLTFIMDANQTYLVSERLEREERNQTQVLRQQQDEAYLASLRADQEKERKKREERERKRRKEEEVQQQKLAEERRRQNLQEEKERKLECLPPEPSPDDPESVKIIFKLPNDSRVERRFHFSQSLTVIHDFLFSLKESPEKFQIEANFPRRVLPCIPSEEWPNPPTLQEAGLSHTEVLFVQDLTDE
inactive: saracatinib -0.084 | sotrastaurin -0.048 | alvocidib -0.053 | Tubastatin A -0.008 | [1] 0.021 | defactinib -0.011 | rucaparib 0.015 | [2] 0.021 | encorafenib 0.036 | [3] 0 | [4] -0.019 | filanesib -0.022 | zotarolimus 0.035 | idasanutlin 0.007 | alisertib 0.004 | [5] -0.011 | gefitinib 0.056 | [6] 0.009 | lapatinib 0.029 | pictilisib 0.017

DDB1 (UniProt Q16531)
inactive: saracatinib 0.04 | sotrastaurin 0.04 | alvocidib 0.004 | Tubastatin A -0.025 | [1] 0.001 | defactinib 0.002 | rucaparib -0.033 | [2] -0.035 | encorafenib 0.003 | [3] 0 | [4] -0.024 | filanesib -0.015 | zotarolimus -0.017 | idasanutlin -0.029 | alisertib -0.06 | [5] 0.006 | gefitinib -0.012 | [6] 0.061 | lapatinib -0.022 | pictilisib 0.025

EDC3 (UniProt Q96F86)
UniProt Q96F86, sequence (Q96F86 whole entry, looked up): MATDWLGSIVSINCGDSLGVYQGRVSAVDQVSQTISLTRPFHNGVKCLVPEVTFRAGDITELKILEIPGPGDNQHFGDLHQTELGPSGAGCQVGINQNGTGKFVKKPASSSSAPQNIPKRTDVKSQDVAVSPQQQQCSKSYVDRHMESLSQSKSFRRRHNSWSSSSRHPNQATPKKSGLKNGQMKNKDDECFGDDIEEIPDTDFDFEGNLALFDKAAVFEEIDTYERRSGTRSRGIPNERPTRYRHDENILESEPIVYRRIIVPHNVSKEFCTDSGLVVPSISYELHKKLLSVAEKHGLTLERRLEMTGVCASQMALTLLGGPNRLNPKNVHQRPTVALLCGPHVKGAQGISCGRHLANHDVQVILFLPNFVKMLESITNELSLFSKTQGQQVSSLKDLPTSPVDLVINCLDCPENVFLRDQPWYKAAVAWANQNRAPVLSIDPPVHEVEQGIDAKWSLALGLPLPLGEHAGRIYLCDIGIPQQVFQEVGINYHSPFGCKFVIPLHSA
inactive: saracatinib -0.041 | sotrastaurin -0.304 | alvocidib -0.021 | Tubastatin A 0.053 | [1] -0.021 | defactinib -0.04 | rucaparib 0.015 | [2] -0.237 | encorafenib 0.048 | [3] 0.005 | [4] 0.02 | filanesib 0.112 | zotarolimus -0.156 | idasanutlin 0.065 | alisertib 0.02 | [5] 0.046 | gefitinib -0.013 | [6] -0.337 | lapatinib -0.019 | pictilisib -0.187

CTSB (UniProt P07858)
inactive: saracatinib 0.05 | sotrastaurin 0.064 | alvocidib 0 | Tubastatin A 0.002 | [1] 0.052 | defactinib -0.014 | rucaparib -0.073 | [2] -0.009 | encorafenib 0.013 | [3] -0.008 | [4] 0.044 | filanesib -0.16 | zotarolimus 0.044 | idasanutlin 0.032 | alisertib 0.007 | [5] -0.006 | gefitinib 0.024 | [6] 0.03 | lapatinib -0.016 | pictilisib 0.043

DNAJC1 (UniProt Q96KC8)
UniProt Q96KC8, sequence (Q96KC8 whole entry, looked up): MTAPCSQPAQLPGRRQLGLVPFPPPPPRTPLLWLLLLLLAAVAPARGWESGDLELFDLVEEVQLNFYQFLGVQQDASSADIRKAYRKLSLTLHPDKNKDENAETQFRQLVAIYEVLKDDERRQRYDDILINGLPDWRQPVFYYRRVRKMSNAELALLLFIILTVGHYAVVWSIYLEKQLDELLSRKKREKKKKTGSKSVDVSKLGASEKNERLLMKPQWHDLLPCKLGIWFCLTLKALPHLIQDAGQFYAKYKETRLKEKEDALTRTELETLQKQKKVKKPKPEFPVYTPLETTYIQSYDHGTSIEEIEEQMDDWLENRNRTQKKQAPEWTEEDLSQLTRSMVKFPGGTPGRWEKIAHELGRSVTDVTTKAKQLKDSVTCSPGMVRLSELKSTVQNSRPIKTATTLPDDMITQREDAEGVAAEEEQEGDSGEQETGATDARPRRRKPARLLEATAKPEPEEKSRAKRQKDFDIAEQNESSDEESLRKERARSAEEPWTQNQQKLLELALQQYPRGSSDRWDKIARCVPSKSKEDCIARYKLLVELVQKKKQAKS
inactive: saracatinib -0.02 | sotrastaurin -0.028 | alvocidib -0.012 | Tubastatin A 0.018 | [1] 0.046 | defactinib 0.004 | rucaparib 0.03 | [2] -0.011 | encorafenib 0.003 | [3] 0.005 | [4] -0.023 | filanesib -0.138 | zotarolimus -0.039 | idasanutlin -0.064 | alisertib 0.001 | [5] -0.17 | gefitinib 0.008 | [6] 0.022 | lapatinib -0.078 | pictilisib 0.017

DLD (UniProt P09622)
inactive: saracatinib 0.055 | sotrastaurin 0.015 | alvocidib 0.026 | Tubastatin A -0.029 | [1] 0.008 | defactinib 0.01 | rucaparib -0.041 | [2] -0.023 | encorafenib -0.011 | [3] 0.047 | [4] -0.003 | filanesib -0.106 | zotarolimus -0.032 | idasanutlin 0.004 | alisertib -0.024 | [5] -0.056 | gefitinib -0.096 | [6] 0.036 | lapatinib -0.015 | pictilisib 0.067

EED, A0A5F9ZI63
inactive: saracatinib 0.008 | sotrastaurin -0.065 | alvocidib 0.037 | Tubastatin A -0.041 | [1] -0.057 | defactinib -0.04 | rucaparib 0.125 | [2] -0.052 | encorafenib 0.025 | [3] -0.05 | [4] 0.008 | filanesib 0.115 | zotarolimus -0.01 | idasanutlin 0.08 | alisertib -0.097 | [5] 0.032 | gefitinib 0.006 | [6] 0.018 | lapatinib 0.091 | pictilisib -0.163
